TDP1 inh: blocks human tyrosyl-DNA phosphodiesterase 1; Q9NUW8; recombinant TDP1, AlphaScreen DNA substrate cleavage; Potency, µM (doses to about 130 µM), for the others: at the highest dose activity change, negative = inhibition, hits mostly inhibitors; 350,000 compounds, 0.28% hits; AID 485290; note: % is set by controls: 0 for no effect and ±100 for the full control effect; nearly all actives have a fitted effect of over 40% in size
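Enzyme-compound mixtures sat 15 min at room temperature, followed by a 5 min reaction with 15 nM final substrate and 10 min with AlphaScreen beads. Recombinant human Tdp1 was used at 1 nM final.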
DT40 TDP1 CPT: DT40-hTDP1 cell growth loss with CPT; chicken DT40 Tdp1-/-;hTDP1 cells + 20 nM CPT, ATP luminescence, 48 h; Potency, µM (top dose mostly 46.2 µM), without a hit: at the highest dose activity change, negative = growth inhibition, actives largely listed as inhibitors; 420,000 compounds, 12% hits; AID 686979; note: % is set by controls: 0 for no effect and ±100 for the full control effect; nearly all actives have a fitted effect of over 55% in size
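Cell growth measured by CellTiter-Glo luminescence after a minimum 48 h, 37 C compound exposure with 20 nM CPT in Tdp1-knockout DT40 cells stably expressing hTDP1, seeded 400/well; qHTS titration format.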
ClpP mod: qHTS Assay for Activators of ClpP | ATP-dependent Clp protease proteolytic subunit (Bacillus subtilis (strain 168)), P80244 | purified B. subtilis ClpP, FRET peptide cleavage, 20 min | Potency, µM (doses to about 57.5 µM), inactives show at the highest dose activity change, negative = active | 340,000 compounds, 1.9% hits | AID 651965, 2013; active = well fitted falling curve with a large enough effect; inconclusive = small, poorly fitted or top-dose-only effect; inactive = no such curve, though single readings can be large or run the other way; note: the source files actives as falling curves though it sought activators and does not explain the sign; nearly all actives have a fitted effect of over 65% in size
Target sequence (P80244 whole entry, looked up): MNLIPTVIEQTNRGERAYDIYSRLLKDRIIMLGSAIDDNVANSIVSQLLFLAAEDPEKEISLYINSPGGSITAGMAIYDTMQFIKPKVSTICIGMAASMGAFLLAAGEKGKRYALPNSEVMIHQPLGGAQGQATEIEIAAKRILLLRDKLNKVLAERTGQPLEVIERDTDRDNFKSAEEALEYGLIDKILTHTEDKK
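Purified B. subtilis ClpP, 10 microg/mL final in Tris/HCl pH8 with KCl, BSA, glycerol and Tween-20, cleaved an Abz/nitrotyrosine-quenched decapeptide. Fluorescence (ex 320, em 430) was read at 0 and 20 min at room temperature. Delta was normalized to 5.8 microM ADEP and DMSO/no-enzyme controls.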
TDP1 cell noCPT: qHTS for Inhibitors of human tyrosyl-DNA phosphodiesterase 1 (TDP1): qHTS in cells in absence of CPT | Potency, µM (top dose mostly 46.2 µM), without a hit: at the highest dose activity change, negative = growth inhibition, actives largely listed as inhibitors | AID 686978, 2013 | 420,000 compounds, 15% hits | DT40 Tdp1-/- hTDP1 cells, no CPT, ATP luminescence, 48 h; note: % is set by controls: 0 for no effect and ±100 for the full control effect; nearly all actives have a fitted effect of over 55% in size
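Readout: luminescence from CellTiter-Glo after 30 min in the dark at RT. Cells: DT40 Tdp1-/- with stable hTDP1, 400/well. Exposure: compounds alone, ≥48 hr, 37 °C.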
* = called active by the depositor; ? = inconclusive; · = not tested or not shown; ! = a repeat was not active; [ ] = dose if it differs, or a comment. Compounds with a hit are over-represented: about 17% of the library has one in this group of screens. Unless noted, calls come from the whole dose curve; as a rule, active = well fitted curve in the direction sought with a large enough effect; inconclusive = small, poorly fitted or top-dose-only effect, or another doubt; inactive = no such curve, though single readings can be large; an effect the other way counts as inactive or inconclusive. Potency is the fitted concentration of half-maximal effect.

SMILES	TDP1 inh	DT40 TDP1 CPT	ClpP mod	TDP1 cell noCPT
O=C(CN(C(=O)CCC(=O)Nc1nccs1)c1ccccc1F)NCc1ccccc1	1%	-10%	·	?
COC(=O)c1ccn(CC(=O)NC2CCCCC2)n1	28µM*	1%	274%	-19%
NC(CSC(c1ccccc1)(c1ccccc1)c1ccccc1)C(=O)O (stereo not drawn)	·	5.8µM*	1%	5.2µM*
COC(=O)c1ccc(/C=N/NC(=O)C(=O)NCC2CCCO2)cc1 (stereo not drawn)	4%	-4%	1%	-4%
Cc1cccc(C)c1NC(=O)COC(=O)c1ccccc1Nc1ccccc1	4%	?	-20%	9.2µM*
CCOC(=O)C(=CNNc1c(C)csc1C(=O)OC)C(=O)OCC	4%	?	1%	15µM*
Cc1ccc(Nc2c(-c3ccc(N4CCOCC4)cc3)nc3cccc(C)n23)cc1	2%	23µM*	3%	23µM*
CCc1cnc2ccccc2c1/C=C/c1ccc(N(C)C)cc1	·	?	0%	?
CC(=O)N1CCc2cc(Br)cc(S(=O)(=O)N3CCC(C)CC3)c21	6%	-10%	-7%	-20%
Cc1ccc(S(=O)(=O)N2CCN(CC(=O)Nc3ccc([N+](=O)[O-])cc3)CC2)cc1C	6%	?	-2%	16µM*
Oc1ccc(/C=N/Nc2cc(N3CCOCC3)nc(N3CCOCC3)n2)cc1O	9%	?	-18%	21µM*
COc1cc(C(=O)NCCOc2cc(C)ccc2C(C)C)cc(OC)c1OC	·	?	·	12µM*
CCOC(=O)CSc1nc2ccccc2n2c(C)nnc12	-2%	5%	0%	-5%
CC(C)C(C=Cc1ccccc1)=NNS(=O)(=O)c1ccccc1	·	8.2µM*	2%	-14%
COc1ccc(S(=O)(=O)NCc2ccccn2)cc1NC(=O)c1ccc(C)cc1	-1%	7.3µM*	·	5.2µM*
O=C(Nc1nc2c(s1)CCCC2)c1ccc(N2C(=O)CCC2=O)cc1	3%	1%	1%	1%
Cc1ccc(-c2nnc(NCc3ccccc3)c3ccccc23)cc1	-5%	?	1%	?
COc1cccc(C(=O)NCC(c2cccnc2)N2CCN(c3ccccc3OC)CC2)c1 (stereo not drawn)	·	21µM*	2%	23µM*
Cn1cc(CCCC(=O)NCc2cccc(Br)c2)c2ccccc21	1%	?	-14%	18µM*
O=C(CCCn1c(=O)c2cccn2c2ccccc21)Nc1cccc(Cl)c1	5%	?	-1%	18µM*
O=C(NC1CCCC1)C(C1CC1)n1c(-c2cc3ccccc3[nH]2)nc2ccccc21 (stereo not drawn)	·	?	5%	?
CC(=O)C[C@H]1SC[C@@H](C(C)C)N1S(=O)(=O)c1ccc(C)cc1	·	9.2µM*	-5%	13µM*
CC(C)c1c(C(=O)N/N=C/c2ccsc2)nnn1-c1nonc1N	0%	-8%	-1%	-14%
COc1ccc(/C=N/Nc2nc(Nc3ccccc3)nc(N3CCCCC3)n2)cc1OC	9%	?	-7%	21µM*
Cc1cc(C)c(C(=O)c2ccc(C(=O)NC(C)(C)C)cc2)c(C)c1	1%	-19%	-1%	-27%
SMILES	TDP1 inh	DT40 TDP1 CPT	ClpP mod	TDP1 cell noCPT
O=C(Nc1cccc(S(=O)(=O)NC2=NCCC2)c1)c1cc(-c2ccco2)nc2ccccc12	·	-29%	·	-29%
CC1CN(C(=S)Nc2cccc([N+](=O)[O-])c2)CC(C)O1 (stereo not drawn)	6%	3%	-1%	1%
COCOc1cc(OC)ccc1C(=O)/C=C\c1ccc2c(c1)OCO2	3%[21 µM]	·	·	·
CC(=O)C1=CCC(c2ccccc2)N(S(=O)(=O)c2ccc(Cl)cc2)C1 (stereo not drawn)	·	?	0%	15µM*
COc1ccc(C(=O)CCNc2ccc3c(c2)OCCO3)cc1	5%	15µM*	-2%	13µM*
Cc1cc(C)n(-c2ccc3cccc(NS(C)(=O)=O)c3n2)n1	9%	5.2µM*	-2%	5.8µM*
CCCNC(=O)Cn1cnc2sc(C(=O)Nc3cc(OC)c(OC)c(OC)c3)c(C)c2c1=O	5%	11%	-9%	9%
O=S(=O)(NCc1cn2ccsc2n1)c1cccs1	9%	-2%	-1%	-15%
CCC(C)(C)NC(=O)C(c1ccccn1)N(C(=O)c1csnn1)c1ccc(C)cc1 (stereo not drawn)	-7%	-26%	·	-28%
Cn1c(=O)c2cc(NC(=O)CCc3ccc4c(c3)OCO4)ccc2n1Cc1ccc(F)cc1	·	16µM*	5%	?
Cc1nc(C(F)(F)F)ccc1C(=O)N1CCC1(C)C(=O)NS(C)(=O)=O (stereo not drawn)	·	0%	-2%	-2%
CCN(CC)CCCNC(=O)c1ccc2c(c1)N(Cc1c(F)cccc1Cl)C(=O)c1ccccc1S2	-2%	?	-3%	15µM*
CC(=O)c1ccc(N2CCN(c3ncnc4c3c(-c3ccccc3)cn4-c3cccc(C)c3)CC2)cc1	0%	-14%	?	-20%
C/C(=N\NC(=S)NCCc1ccccc1)c1ccc(C#N)cc1	4%	?	-3%	13µM*
CCCN(CCC)C(=O)c1nn(C)c2c1CSc1ccccc1-2	9%	18µM*	2%	?
CN(C)S(=O)(=O)c1ccc(C(=O)N2CC(=O)Nc3ccc(Br)cc3C2c2ccc(F)cc2)cc1 (stereo not drawn)	9%	?	0%	?
Clc1cccc(-c2nc3c4ccccc4ccn3c2CC2CCCCC2)c1	·	?	-20%	?
O=C(Nc1cccc(OC(F)(F)F)c1)c1ccc(-c2cccnc2)c2ccoc12	·	?	10%	?
CCC(=O)NCCc1cc2cc(C)c(C)cc2[nH]c1=O	3%	-1%	16µM*	-15%
O=C(NCCCl)Nc1cccnc1Cl	2%	6%	·	?
CCCn1c(=O)[nH]c(=O)c2c1nc(-c1ccc(C#N)cc1)n2CCOC	-2%	6%	·	-17%
O=C(c1ccc([N+](=O)[O-])s1)N1CCN(c2ccc(C(F)(F)F)cn2)CC1	2%	13µM*	·	16µM*

Compound activity: PubChem BioAssay, National Center for Advancing Translational Sciences (NCATS)
